Sampled rows, rich in hits. Any-hit rate of the full collection: about 2.6%.
EWS-Fli block: blocks EWS/Fli oncoprotein-driven transcription; A673 NR0B1-luciferase reporter, viability-normalised; inhibition, % at 12.6 µM; 350,000 compounds, 0.67% hits; AID 651661;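 active = mean inhibition of at least 50% after viability correction, with every replicate also passing that limit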;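 also: firefly luciferase signal divided by Alamar Blue viability fluorescence both relative to DMSO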
TROY NFkB inh: TROY signaling inhibition. 360,000 compounds, 0.98% hits. inhibition, % at 10 µM. Q293 LMP1-TROYcd NF-kB luciferase reporter, 4 h. AID 1347056;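 active = compounds whose plate-normalised and pattern-corrected inhibition of the luciferase reporter signal at the single screening dose is 50% or more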
KKLEB tox: CF airway cell cytotoxicity counter-screen; KKLEB CF airway cells viability, ATPlite luminescence, overnight; stronger effect = lower value; cells stimulated with P. aeruginosa culture filtrate; activity change (cytotoxicity), % at 5 µM; 360,000 compounds, 0.36% hits;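 active = corrected activity change at or below -50% at 5 µM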
LGR2 antag: inhibitors of bursicon-induced Drosophila LGR2 receptor cAMP signaling. inhibition, % at 9.99 µM. 380,000 compounds, 0.35% hits. AID 720647. HEK293 LGR2, CRE-luciferase, bursicon-stimulated, 4 h;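 active = drop in luminescence signal, shown as inhibition above about 50% in the replicate tests, limit read from the data, passing the limit was not always enough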;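 also: agonist challenge used bursicon conditioned medium at about half maximal strength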
TWEAK-Fn14 inh: blocks TWEAK-Fn14 interaction in a reporter cell assay; AID 1159606; TWEAK-stimulated Fn14 reporter cells, luciferase luminescence, 8 h; 360,000 compounds, 2% hits; inhibition, % at 10 µM; in the data active = inhibition above about 50%
CF NFkB inh: cystic fibrosis NF-kB activation inhibition | 360,000 compounds, 0.86% hits | KKLEB NF-kB-GFP reporter, PAF-induced, GFP fluorescence overnight | inhibition, % at 5 µM | AID 588850;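 active = at least 50% inhibition at 5 µM, scaled per plate between neutral and stimulator controls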;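 also: PAF is a Pseudomonas aeruginosa culture filtrate used as stimulus; plate controls were PAF-stimulated DMSO wells for no effect and unstimulated DMSO wells for full effect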
Starred values were filed as active, the others as inactive; . = no result shown.

SMILES | EWS-Fli block | TROY NFkB inh | KKLEB tox | LGR2 antag | TWEAK-Fn14 inh | CF NFkB inh
CCN(CC)C(=S)Oc1ccc(Cl)cc1Cl | 5 | -3 | 3 | 7 | 97* | -6
N#C/C(=C(/O)c1ccc([N+](=O)[O-])o1)c1nc2ccccc2[nH]1 | 9 | 50* | -29 | 12 | 29 | 94*
Cc1noc(C)c1NC(=O)Nc1cccc2c1O[C@H](CN(C)C(=O)Nc1cccc3ccccc13)[C@@H](C)CN([C@H](C)CO)C2=O | 3 | . | . | 5 | . | .
Cc1ccc(C(=O)Oc2cc(C)n(C)c(=O)c2)cc1 | . | 41 | -4 | . | 54* | 4
Cc1ccc(N=c2oc3cc(O)ccc3cc2C(N)=O)cc1 | . | 34 | -23 | . | 61* | 83*
CCCNC(=O)N1[C@H](CO)[C@@H](c2ccccc2-c2ccccc2)[C@@H]1C#N | -1 | . | . | -13 | . | .
CC(=O)N1[C@@H]2c3ccc(-c4ccc(F)cc4)c(=O)n3C[C@@H]2[C@@H](CO)[C@@H]1C(=O)NC1CCC1 | 0 | . | . | -7 | . | .
COCCNc1nc(Nc2ccccc2Cl)c2sccc2n1 | 22 | 4 | -5 | -11 | 21 | 18
O=C(CSc1nc2ccccc2s1)NCc1ccc2c(c1)OCO2 | . | 11 | -2 | -9 | 62* | 1
N#CCCN(C(=O)CCl)c1cccc(Cl)c1 | 35 | 19 | -10 | . | 49 | 25
CCN(CC)C(=O)[C@H]1C[C@H](CC(=O)NCCCN(C)C)C(=O)N2CCc3c([nH]c4ccc(Cl)cc34)[C@]12C | -16 | 8 | -1 | 5 | 26 | 4
Cc1ccc(NC(=O)c2ccc3c(c2)OCCO3)cc1C | 40 | 47 | -20 | 77* | 85* | -15
Cc1cccc(NC(=S)N(CCN2CCOCC2)Cc2cc3cc4c(cc3[nH]c2=O)OCCO4)c1 | 3 | 73* | -2 | -18 | 67* | -10
CNC[C@H]1OCCCC[C@H](C)Oc2ccc(NS(=O)(=O)c3ccc(OC)cc3)cc2C(=O)N([C@H](C)CO)C[C@@H]1C | -2 | . | . | 15 | . | .
O=S(=O)(c1ccc(F)cc1)c1snnc1-c1ccccc1 | 40 | 27 | -34 | 58* | 64* | 36
C=C(CN(C)C)C(=O)c1ccc(C)cc1C | 73* | -20 | -2 | 6 | 46 | 7
COc1ccc(NC(=O)C(=O)Nc2cccc3cccnc23)cc1OC | -65 | -22 | -1 | -10 | 105* | 0
O=C(NNC(=O)c1ccccc1-n1cccc1)c1ccc(Cl)cc1 | . | -13 | 9 | . | 83* | -12
COc1cccc(N2CCN(C(=O)c3ccc(CS(=O)c4ccc(Cl)cc4)o3)CC2)c1 (stereo unspecified) | 56* | 14 | -32 | -20 | -1 | 24
Cc1ccc(-n2nc3ccc(N)cc3n2)cc1 | . | -48 | -4 | . | -33 | -17
Cc1ccc(S(=O)(=O)N2[C@@H](c3ccc(C(C)(C)C)cc3)C(C(=O)O)=CC[C@H]2c2ccc(Cl)cc2)cc1 | -19 | 88* | -7 | 13 | 89* | 25
Cc1ccc(CS(=O)(=O)c2ncc(Cl)c(C(=O)Nc3ccc(OC(F)F)cc3)n2)cc1 | 49 | 79* | -100* | -32 | 83* | 94*
C[C@@H]1CN([C@H](C)CO)C(=O)c2cc(NC(=O)Nc3ccc(F)cc3)ccc2O[C@@H](C)CCCCO[C@H]1CN(C)Cc1ccc2c(c1)OCO2 | 68* | . | . | 13 | . | .
COCC(=O)N1CC[C@@H]2[C@H](CO)Nc3ccc(C#Cc4ccc(F)cc4)cc3[C@@H]21 | -19 | . | . | 2 | . | .
CCC(=O)Nc1nnc(C)s1 | . | . | 12 | . | 58* | -6
COc1ccccc1NC(=O)N1CCCCN2[C@@H](CO)[C@@H](c3ccc(C#CC4CCCC4)cc3)[C@@H]2C1 | 71* | . | . | 16 | . | .
C[C@@H]1CN([C@@H](C)CO)C(=O)c2cc(C3=CCCC3)cnc2O[C@@H]1CN(C)C(=O)c1ccc(F)cc1 | -12 | . | . | 10 | . | .
COc1ccc(-c2cc(C(=O)N3CCN(c4ccccc4)CC3)no2)cc1 | -113 | 38 | 2 | -41 | 50* | -11
